# In PubChem BioAssay AID504832 (National Center for Advancing Translational Sciences (NCATS), 2011):
# Hit rate of the full screen: of about 310,000 compounds, about 18,000 (5.8%) were called active. About 22% were inconclusive and are not listed. Calls follow the shape of the dose curve; as a rule, active = well fitted inhibition curve with a large enough effect; inconclusive = small, poorly fitted or top-dose-only effect, or another doubt; inactive = no such curve, though single readings can be large or run the other way. The sample as a whole holds a higher share of actives than the screen did.
# Experiment: Primary qHTS for delayed death inhibitors of the malarial parasite plastid, 48 hour incubation
# Details: P. falciparum luciferase growth in erythrocytes; series mostly up to 28.7 µM; activity change, negative = inhibition: at the top concentration
# Procedure, shortened: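 Here the parasites carry a stable luciferase gene and grow inside erythrocytes in Albumax-based RPMI medium with compound for one erythrocytic cycle. Activity is scored as loss of luminescent signal.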
# % is scaled to controls: 0 for no effect and ±100 for the full control effect; potency is read from the fitted curve at half-maximal effect.
Compound,"activity change, negative = inhibition",Potency
Cc1ccc(C(=O)NNC(=O)C(C)Oc2ccc3ccccc3c2)o1 (stereo not given),22.6% (inactive),
O=C(CNC(=O)OCc1ccccc1)NC1CCCCNC1=O (stereo not given),0.406% (inactive),
O=C(c1ccccc1)c1ccc(C(=O)N2CCN(c3ccccc3)CC2)cc1,16.6% (inactive),
CCCCn1c(CN2CCN(CCO)CC2)nc2ccccc21,-10.1% (inactive),
Cc1ccc(-c2nn(-c3ccccc3)cc2/C=C2\SC(=S)N(CCCCCC(=O)O)C2=O)o1,,4.65 µM (active)
CCOc1ccc(NC(=S)N2CCC(NC(=O)c3ccccc3)CC2)cc1,25.8% (inactive),
O=C(CNCc1cccs1)Nc1cc(S(=O)(=O)N2CCCC2)ccc1Cl,-41.9% (inactive),
Cc1cc2c(c(=O)n1Cc1ccccc1)C1O[C@](CCCCN3C(=O)c4ccccc4C3=O)(Cc3ccccc31)O2,,0.675 µM (active)
COc1ccccc1NC(=O)c1cc(Cl)nc2ccccc12,-7.46% (inactive),
N#Cc1c(-c2ccccc2)c(-c2ccccc2)n[nH]c1=O,-11.1% (inactive),
COc1cc(OC)c(N2CC(C(=O)Nc3cc(Cl)ccc3N3CCOCC3)CC2=O)cc1Cl (stereo not given),,11.7 µM (active)
COc1ccc(N2CCN(C(=O)C3CCN(C(=O)c4ccccc4Cl)CC3)CC2)cc1,1.99% (inactive),
CCn1c(C)cc(=O)cc1-c1ccc(Cl)cc1,-13.4% (inactive),
CCc1cccc(NC(=O)COC(=O)C2CCN(c3ccc(C(F)(F)F)cn3)CC2)c1,52.4% (inactive),
COc1ccc(S(=O)(=O)N2CCN(C(C)C(=O)Nc3ccc(C(C)C)cc3)CC2)cc1 (stereo not given),,10.4 µM (active)
O=C1C=C(c2cccc(Br)c2)C[C@@H](c2ccc(F)cc2)C1,,2.94 µM (active)
Cc1ccccc1C(=O)NC(=S)Nc1ccc(N2CCN(C(=O)c3ccccc3)CC2)cc1,-9.42% (inactive),
COc1ccc(C2=NN(C(=O)CSc3nnnn3C)C(c3ccco3)C2)cc1 (stereo not given),-10.9% (inactive),
COc1ccc(CN2CC(C(=O)NCCc3ccc(Cl)cc3)CC2=O)cc1 (stereo not given),12.1% (inactive),
CC(=O)N/C(=N/c1nc(C)cc(C)n1)Nc1ccc(F)cc1F,-15.7% (inactive),
COc1ccc(N(CC(=O)NCC2CCCO2)C(=O)CCC(=O)Nc2nccs2)c(OC)c1 (stereo not given),-20.9% (inactive),
CCOc1ccc(CCNC(=O)COC(=O)c2ccc(F)c(S(=O)(=O)N3CCOCC3)c2)cc1OCC,,14.7 µM (active)

Compound,"activity change, negative = inhibition",Potency
COc1ccccc1CCNS(=O)(=O)c1cn(C)nc1C,-12.3% (inactive),
O=c1[nH]c(N2CCOCC2)nc2ccccc12,1.63% (inactive),
O=C(COC(=O)c1ccccc1Cl)NC1CCCCCCC1,16.5% (inactive),
CCC(C)(C)n1nnnc1CN1CCN(c2nc3ccc(C)cc3cc2C#N)CC1,-6.08% (inactive),
O=C(CCC1CCCC1)N=C1SC2CS(=O)(=O)CC2N1Cc1ccccc1 (stereo not given),-0.261% (inactive),
COc1cccc(C(=O)OCC(=O)c2[nH]c(C)c(C(C)=O)c2C)c1,8.79% (inactive),
Cc1ccc(CNC(=O)c2c(-c3ccccc3)noc2C)cc1,2.95% [at 0.00184 µM] (inactive),
CC(C)(C)c1cc(C(=O)NN)n(Cc2ccc(Cl)cc2Cl)n1,,10.4 µM (active)
COc1ccc(NC(=O)CCC(=O)N2CCN(S(=O)(=O)c3ccc(C)cc3)CC2)c(OC)c1,-9.09% (inactive),
Cn1c(=O)c2[nH]c(NCC3CCCO3)nc2n(-c2ccccc2)c1=O (stereo not given),-0.65% (inactive),
CCOc1ccc(S(=O)(=O)N2CCCCC2)cc1NC(=O)CN1CCCC1c1cccs1 (stereo not given),,4.65 µM (active)
COC(=O)c1ccc(OC(=O)c2cnccn2)cc1,10.3% (inactive),
Cc1cc(NC(=O)c2cnn3cccnc23)n(-c2ccccc2)n1,-9.66% (inactive),
CC1C(=O)N2CCCc3cc(S(=O)(=O)NCc4ccc(F)cc4)cc1c32 (stereo not given),-1.55% (inactive),
COc1cc(COCC(O)CN2CCN(Cc3ccc4c(c3)OCO4)CC2)cc(OC)c1OC (stereo not given),0% (inactive),
CC(OC(=O)CCCc1c[nH]c2ccccc12)C(=O)Nc1ccc(S(N)(=O)=O)cc1 (stereo not given),19% (inactive),
N[C@@H](Cc1ccccc1)C(=O)N1CCOCC1,23.4% (inactive),
COCCNC(=O)CSc1nc2sccc2c(=O)n1-c1ccccc1,-7.07% (inactive),
CCN(CC)c1ccc(C(=O)NNC(=O)CCc2nc3ccccc3c(=O)[nH]2)cc1,0% (inactive),
CCCOc1ccc(Cc2c(O)nc(SC)[nH]c2=O)cc1C,-4.88% (inactive),
Cn1c(Cc2cccs2)nnc1SCC(=O)Nc1ccccc1,62% (inactive),
CCOc1ccccc1NC(=O)NC1CCCCCCC1,-19.6% (inactive),

Compound,"activity change, negative = inhibition",Potency
NC(=O)C1CCN(C(=O)c2ccc(F)c(S(=O)(=O)N3CCOCC3)c2)CC1,5% (inactive),
C[N+](C)(CCCCCC[N+](C)(C)CCCN1C(=O)c2cccc3cccc(c23)C1=O)CCCN1C(=O)c2cccc3cccc(c23)C1=O,,0.329 µM (active)
O=C(CN(c1cc(C(F)(F)F)ccc1Cl)S(=O)(=O)c1ccccc1)NCc1cccnc1,-14% (inactive),
Cn1nccc1/C=N\NC(=O)c1ccc(Cl)cc1,15% (inactive),
COc1ccc(OC(C)C(=O)NCCc2nc3ccccc3[nH]2)cc1 (stereo not given),-4.17% (inactive),
CS(=O)(=O)N(CC(=O)N1CCN(Cc2ccc3c(c2)OCO3)CC1)c1ccc2c(c1)OCO2,-6.02% (inactive),
Cc1nn(C(=O)c2ccoc2C)c(N)c1-c1ccccc1,23.2% (inactive),
COCC(=O)N1CCCC(C(=O)c2ccc(C(F)(F)F)cc2)C1 (stereo not given),-0.209% (inactive),
CCCCN(C)CCC(=O)Nc1ccc(Cl)cc1,-3.3% (inactive),
CCc1ccc(NC(=O)CS(=O)CC(=O)N2CCN(c3ccccc3F)CC2)cc1 (stereo not given),0.939% (inactive),
CCN1C(=O)c2cccc3c(S(=O)(=O)Nc4ccccc4O)ccc1c23,-15.4% (inactive),
Cc1ccc(-c2cn(S(=O)(=O)c3cccc([N+](=O)[O-])c3)nc2N)cc1,,3.29 µM (active)
CC(=O)c1ccc(S(=O)(=O)Nc2ccc(-c3ccc4nncn4n3)cc2)cc1,-20.6% (inactive),
CC1CCN(C(=O)c2cccc(S(=O)(=O)N3CCCc4ccccc43)c2)CC1,-65.1% (inactive),
COc1ccc(NCCc2ccccn2)cc1,72.2% (inactive),
Cc1cc(S(=O)(=O)c2cc3ccc(O)c(C)c3oc2=O)ccc1F,8.19% [at 0.00184 µM] (inactive),
CSCCC(NC(=O)c1ccccc1)C(=O)N1CCN(Cc2ccc(Cl)cc2)CC1 (stereo not given),,2.94 µM (active)
CCc1cccc(NC(=O)COC(=O)c2cc(=O)c3ccccc3o2)c1,22.4% (inactive),
O=C(Cc1ccccc1Cl)N1CCN(c2ccccn2)CC1,2.94% (inactive),
O=c1ccc2cc(S(=O)(=O)NCCCc3ccccc3)ccc2[nH]1,-2.29% (inactive),
CCOc1cc(/C=C/C(=O)OCC(=O)NCCN2C(=O)CSC2=O)ccc1OCC(C)C,,14.7 µM (active)
